Results published in ChEMBL document CHEMBL3433997, “St. Jude Leishmania screening dataset” (2016).

Tests used:
Type in all cases: functional
[1] = target: Solute carrier family 2, facilitated glucose transporter member 1 (Homo sapiens) (UniProt P11166); assay: ST_JUDE_LEISH: Cytotoxicity at 2uM final concentration against transgenic Leishmania Mexicana promastigotes LmGLUT1 that are glucose transport deficient and complemented with the human glucose transporter GLUT1. Activity is measured by DNA content using SYBR green in vitro
[2] = target: Hexose transporter 1 (Plasmodium falciparum) (UniProt O97467); assay: ST_JUDE_LEISH: Cytotoxicity at 2uM final concentration against transgenic Leishmania Mexicana promastigotes LmPfHT that are glucose transport deficient and complemented with the Plasmodium falciparum hexose transporter. Activity is measured by DNA content using SYBR green in vitro
[3] = target: Glucose transporter (Leishmania mexicana) (UniProt O61059); assay: ST_JUDE_LEISH: Cytotoxicity at 2uM final concentration against transgenic Leishmania Mexicana promastigotes LmGT2 that are glucose transport deficient and complemented with the L. Mexicana glucose transporter 2. Activity is measured by DNA content using SYBR green in vitro

Solute carrier family 2, facilitated glucose transporter member 1 (Homo sapiens), sequence (P11166 whole entry): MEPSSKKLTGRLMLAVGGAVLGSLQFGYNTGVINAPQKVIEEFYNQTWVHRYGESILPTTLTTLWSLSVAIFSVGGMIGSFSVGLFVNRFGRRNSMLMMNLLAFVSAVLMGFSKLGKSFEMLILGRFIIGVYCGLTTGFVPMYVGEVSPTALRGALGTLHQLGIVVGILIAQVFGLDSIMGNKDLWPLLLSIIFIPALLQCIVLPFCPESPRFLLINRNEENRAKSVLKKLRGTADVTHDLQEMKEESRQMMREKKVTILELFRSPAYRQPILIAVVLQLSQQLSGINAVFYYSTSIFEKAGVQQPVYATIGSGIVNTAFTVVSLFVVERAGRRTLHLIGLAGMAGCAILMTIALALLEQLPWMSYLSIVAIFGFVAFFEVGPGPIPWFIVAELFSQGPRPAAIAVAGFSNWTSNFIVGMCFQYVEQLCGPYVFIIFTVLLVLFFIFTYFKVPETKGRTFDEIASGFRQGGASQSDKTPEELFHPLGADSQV

Row | Structure (SMILES) | inhibition [1] | inhibition [2] | inhibition [3]
1 | COc1ccc2c(c1)CC1CN(CCCCNC(=O)c3ccc(NC(=O)c4cc(Cl)cc(Cl)c4)cc3)CCN1C2 (stereo unspecified) | 3.25% | 4.38% | 3.79%
2 | N#Cc1ccc(-c2ccc(C(=O)NCCCCN3CCC(c4cc(Br)c5c(c4OCC(N)=O)CCCC5)CC3)cc2)cc1 | 2.88% | 1.24% | -0.04%
3 | O=C(NCCNc1ccnc(Nc2ccc(F)cc2)n1)Nc1ccccc1F | 2.71% | 1.86% | -2.84%
4 | Clc1ccc(-c2cc(-c3csc(NCCN4CCCCC4)n3)on2)cc1 | 6.93% | 7.19% | 5.8%
5 | OC(c1ccccc1)C1CN(CCc2ccccc2)CCC1(O)c1ccccc1 (stereo unspecified) | 0.73% | -1.7% | -1.32%
6 | Cc1cc(N[C@@H](CC(C)C)C(=O)Nc2ccccc2)nc(NCCc2ccccc2)n1 | 3.68% | 2.93% | 0.92%
7 | O=S(=O)(NCCN1CCCC1)c1cccc(-c2ccccc2CNC2Cc3ccccc3C2)c1 | 60.1% | 16% | 10.6%
8 | COc1ccc2nccc([C@@H](O)CN3CCC(NCc4ccc5c(n4)NCCC5)CC3)c2c1 | 6.88% | 6.43% | 6.5%
9 | CC(C)(C)C1CCc2nc(N)nc(N)c2C1 (stereo unspecified) | 44.3% | 55.5% | 46.5%
10 | Cc1cc(=O)[nH]c(-n2nc(C)cc2NC(=O)C(c2ccccc2)c2ccccc2)n1 | 20.5% | 29.6% | 6.5%
11 | COc1ccc2ncc(F)c(CCN3CC[C@H](NCc4cc5c(s4)CCCN5)[C@H](O)C3)c2n1 | 9.63% | 15.1% | 2.43%
12 | CCOc1ccc(-c2noc(-c3c[nH]c4ccccc4c3=O)n2)cc1 | 1.69% | -0.34% | 2.82%
